# DAT uptake mod – human DAT dopamine uptake with cocaine, either direction; Q01959; 110,000 compounds, 1.3% hits; AID 449768; LLC-PK1 hDAT cells, [14C]-dopamine uptake with cocaine IC80; actives deviate in either direction; B-score at 10 µM;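 active = Z score or B-score, a plate-position-corrected score, falls beyond the plate's 99.7% confidence bounds, in either direction; inactive = both scores lie inside the 99.7% bounds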;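 note: scored against the spread of the other compound wells on the same plate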
# PostGolgi yeast – growth inhibition of a yeast mutant, post-Golgi transport screen | inhibition, % at 10 µM | 98,000 compounds, 0.9% hits | post-Golgi transport phenotypic cell assay | AID 739;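 note: yeast cells grown in 1536-well plates; yeast grown about 18 h at 30C before absorbance read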
# PostGolgi ctrl – inhibits growth of the yeast control strain. efflux-deficient yeast background strain, growth absorbance A615, 16 h. inhibition, % at 10 µM. 98,000 compounds, 5% hits
# Cav32 inh – inhibitors of human Cav3.2 T-type calcium channel; Cav3.2-expressing cells, Fluo-4 calcium fluorescence FDSS; stronger effect = lower value; B-score at 10 µM; 100,000 compounds, 4% hits;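 active = single-dose well whose peak fluorescence ratio is a statistical outlier from its plate by either plate-standardised score or position-corrected B-score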
# PLAP act – activators of human placental alkaline phosphatase; P05187; purified PLAP enzyme, luminescent substrate read-out; stronger effect = higher value; activation fold at 20 µM; 96,000 compounds, 1.2% hits; AID 696; in the data active = activation fold above about 2
# * marks the source's active call; other numbers are inactive results; . = not tested or not shown. Hits are enriched below; roughly 9.6% of the tested compounds scored in any of these assays. Cut-off read from the data, not from the text of the source, unless noted: active = inhibition above about 30%; inactive = the rest.
SMILES,DAT uptake mod,PostGolgi yeast,PostGolgi ctrl,Cav32 inh,PLAP act
O=c1c2ccccc2nc(-c2ccoc2)n1-c1ccccc1,-0.00939,4.5,13.0,-0.0463,0.7
OC(c1ccccc1)(c1ccccc1)C1CCNCC1,-6.14*,-4.1,22.2,-5*,0.7
Cc1nc2c(c(C)nn2-c2ccccc2)c(C)c1CCC(=O)N1CCC2(CC1)OCCO2,1.44,8.1,33.7*,1.08,1.5
CC(C)C[C@H]1C(=O)N2CCCC2[C@]2(O)O[C@](NC(=O)[C@@H]3C=C4c5cccc6[nH]cc(c56)CC4N(C)C3)(C(C)C)C(=O)N12 (some centres undefined),0.0147,.,.,-0.935,.
CC(C)[C@@]1(NC(=O)[C@@H]2C[C@@H]3c4cccc5[nH]cc(c45)C[C@H]3N(C)C2)O[C@@]2(O)[C@@H]3CCCN3C(=O)[C@H](Cc3ccccc3)N2C1=O,3.62*,.,.,-5.39*,.

# Bioassay records: PubChem BioAssay, several laboratories
